In PubChem BioAssay (NCI):
Compounds without any hit were thinned out: in the full panel of roughly 79,000, 15% have a hit. Values without a mark were called inactive. The source made the active and inactive calls. Rule as the data show it: active = growth inhibition above about 70%; inactive = the rest.

Test: NCI Yeast Anticancer Drug Screen. Data for the CLN2oe strain (AID 163);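 also: 0% = growth of vehicle-only control cultures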
Conditions: S. cerevisiae CLN2oe strain, at 100.0 µM, stronger effect = higher value
Outline: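 Whole-cell yeast growth assay. A strain engineered for altered cell-cycle control received compound, and inhibition relative to vehicle-treated cultures was recorded.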
With `CCOP(=O)(OCC)C(Cc1ccccc1)N=C(c1ccccc1)c1ccccc1` (centres undefined) the growth inhibition was 98% (active). In the case of `CCc1ncnc2cc(OCC3CO3)c(OC)cc12` (centres undefined), the growth inhibition is reported as 52%. Compound `CCOC(=O)[C@H]1Nc2ccccc2C2c3ccccc3CC21` (some centres undefined) has a growth inhibition of 23%. In the case of `O=CNc1ccc2c(c1)C(=O)c1ccccc1-2`, the growth inhibition is reported as 75% (active). Compound `CCOc1ccc2c(c1)c(CC(=O)O)cn2C` has a growth inhibition of 40%. For `OC1CSCCCSCCSCCCSC1`, the growth inhibition was 1%. For `N#Cc1c(N)[nH]c2ccc(Sc3ccccc3)cc12`, the growth inhibition was 96% (active). In the case of `Cc1ccc(-c2ccc(Nc3c4ccccc4nc4ccccc34)cc2)cn1`, the growth inhibition is reported as 73% (active). With `c1ccc2c(c1)NC(NC1Nc3ccccc3N1)N2` the growth inhibition was 8%. In the case of `OC(COc1cccc2ccccc12)CN1CCOCC1` (centres undefined), the growth inhibition is reported as 72% (active). With `CCC/C(Cl)=N\OC(=O)Nc1ccc(Br)cc1` the growth inhibition was 99% (active). For `COc1ccc(/C=C2\SC(=S)N(/C=C/c3nc4ccccc4[nH]c3=O)C2=O)cc1OC`, the growth inhibition was 88% (active). With `O=C(NNc1ccnc2cc(Cl)ccc12)/C(=C\c1ccccc1Cl)NC(=O)c1ccccc1` the growth inhibition was 83% (active). In the case of `CSC1=NNC(SC)=NN1`, the growth inhibition is reported as 99% (active). For `Cc1c(C2=C(Br)C(=O)N(C)C2=O)c(=O)n(C)c(=O)n1C`, the growth inhibition was 44%. For `NCCNc1ccc(NCCN)c2c1C(=O)c1c(O)ccc(O)c1C2=O`, the growth inhibition was 52%. For `Cn1c(=O)c(-c2ccccc2)c(N=[N+]=[N-])c2ccccc21`, the growth inhibition was 90% (active). In the case of `CCCCCCCCCCCCCCCCCCOCC(O)COP(=O)(O)OCC1OC(n2cc(F)c(=O)[nH]c2=O)CC1O` (centres undefined), the growth inhibition is reported as 99% (active). With `CCS(=O)(=O)c1ccc(/C=C/C=N/NC(=S)NCC(C)C)cc1` the growth inhibition was -7%. In the case of `CCC(=O)Oc1c(Cl)cc(Cl)c2ccccc12`, the growth inhibition is reported as 22%. `COc1cc2c3c(cccc3c1)C(=O)N(CCN(C)C)C2=O` showed a growth inhibition of 21%. `CN(C)c1ccc(C(C#N)=C(C#N)C#N)cc1` gave a growth inhibition of 16%. For `O=C(CCCN1CCC2(CC1)CC(=O)N(N1CCCCCC1)C2=O)c1ccc(F)cc1`, the growth inhibition was 79% (active). Compound `O=C1C2C(C(=O)N1c1ccc(OCc3ccccc3)cc1)C1c3ccccc3C2C2CCCCN21` (centres undefined) has a growth inhibition of 56%. Work on `CCN(CC)CCC(=O)c1ccc(Oc2ccc(F)cc2)cc1` yielded a growth inhibition of 68%. For `O=Nc1c(NO)ccc2nn(-c3ccccc3)nc12`, the growth inhibition was 98% (active). For `CC(=O)SCCC[Si](C)(C)CCCSC(C)=O`, the growth inhibition was 48%. For `O=C(O)C1CCCCC1c1c2ccc(=O)c(O)c-2oc2c(O)c(O)ccc12` (centres undefined), the growth inhibition was 86% (active). Work on `Cc1ccc(NN(NC(=O)OC(C)C)C(=O)OC(C)C)cc1` yielded a growth inhibition of 5%. In the case of `O=C1c2ccccc2C(=O)c2cc(CBr)ccc21`, the growth inhibition is reported as 61%. With `Cc1c(C(Cc2ccccc2N(C)C(=O)/C=C\C(=O)O)c2c[nH]c3ccccc23)c2ccccc2n1C` (centres undefined) the growth inhibition was 42%. Compound `CC(C)/C(Cl)=N\OC(=O)Nc1ccc(F)cc1` has a growth inhibition of 15%. For `O=C1OC(=O)C2CCCC3CCCC1C32` (centres undefined), the growth inhibition was 96% (active). Work on `CCOC(=O)C(NC(=O)c1ccccc1)(N1CCN(c2cc3c(cc2F)c(=O)c(C(=O)O)cn3C2CC2)CC1)C(F)(F)F` (centres undefined) yielded a growth inhibition of 9%. In the case of `COc1ccc(NC(=S)N/N=C(\c2ccccc2)c2ccccn2)cc1`, the growth inhibition is reported as 95% (active). With `C=CCC1=C(C)C(OC(=O)/C=C/c2ccccc2)CC1=O` (centres undefined) the growth inhibition was 28%. For `NNc1c(F)c(F)cc(F)c1F`, the growth inhibition was 26%. In the case of `COP(=O)(OC)/C(=C\C1=CN(C(c2ccccc2)(c2ccccc2)c2ccccc2)CN1)NC=O`, the growth inhibition is reported as 95% (active). `COC(=O)c1cc(-c2ccc(C)cc2)[nH]c(=O)c1C#N` gave a growth inhibition of 4%.
